Bioassay records deposited in PubChem BioAssay by The Scripps Research Institute Molecular Screening Center.
Sampled rows, rich in hits. Any-hit rate of the full collection: about 3.5%.
GPR151 ag: activates the human receptor GPR151; activation, % at 11.2 µM; PathHunter beta-arrestin GPR151 cells, luminescence; 650,000 compounds, 1% hits; AID 1508602; Q8TDV0; in the data active means activation above about 4.9%;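 further: 0% = median of compound wells and 100% = cells with positive control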
Target sequence (Q8TDV0 whole entry, looked up): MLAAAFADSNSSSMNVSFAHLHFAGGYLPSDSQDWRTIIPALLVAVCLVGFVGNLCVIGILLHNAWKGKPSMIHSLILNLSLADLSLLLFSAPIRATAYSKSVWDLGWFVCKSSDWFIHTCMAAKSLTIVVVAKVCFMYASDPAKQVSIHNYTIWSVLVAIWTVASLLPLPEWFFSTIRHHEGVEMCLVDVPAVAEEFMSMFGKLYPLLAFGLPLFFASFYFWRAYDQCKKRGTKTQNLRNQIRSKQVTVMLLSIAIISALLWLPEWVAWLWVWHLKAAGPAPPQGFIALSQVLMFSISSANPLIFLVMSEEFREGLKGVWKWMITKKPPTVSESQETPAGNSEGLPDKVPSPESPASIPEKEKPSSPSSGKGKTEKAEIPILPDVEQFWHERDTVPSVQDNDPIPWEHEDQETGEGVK
TEAD-YAP block: TEAD-YAP interaction inhibition. AID 1259422. 640,000 compounds, 1.4% hits. HEK-TIYL cells, TEAD-Gal4/YAP UAS-luciferase luminescence. inhibition, % at 9.12 µM; in the data active means inhibition above about 32%;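 further: 0% = median of test compound wells and 100% = reference inhibitor wells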
MITF inh: human MITF inhibition, primary screen. O75030. AlphaScreen MITF homodimerization, bead proximity signal. inhibition, % at 2.6 µM. 650,000 compounds, 0.91% hits. AID 1259374; in the data active means inhibition above about 50%;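 further: 0% = vehicle wells with protein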
FBW7 act: activators of human E3 ligase FBW7; normalized activity (activation), % at 26.1 µM; 650,000 compounds, 0.13% hits; Q969H0; AID 1259310; AlphaScreen FBW7–phospho-cyclin E peptide binding, activator screen; in the data active means normalized activity above about 1.9%;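 further: purified mutant Fbw7 with reduced substrate affinity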
GPR151 confirm: confirmation of human GPR151 activators; activation, % at 11.2 µM; 6,700 tested, under 10 active; GPR151 PathHunter beta-arrestin cells, luminescence, 90 min; % of EA-reagent control over plate median; shares compounds with GPR151 ag;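 active means mean percent activation across replicates above the confirmation screen cutoff of 4.91%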
GPR119 counter: GPR119 activation, counter-screen for GPR151 activators; shares compounds with GPR151 ag; activation, % at 11.2 µM; 6,700 compounds, 0.3% hits; GPR119 PathHunter beta-arrestin cells, luminescence, 90 min; 0 = compound-well median, 100 = enzyme-acceptor control; AID 1508611;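 active means mean percent activation in the counterscreen above 29.09%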;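 further: counterscreen on off-target GPR119 to flag nonselective hits from the GPR151 activator screen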
Numbers without * were called inactive; x = no result shown.

SMILES	GPR151 ag	TEAD-YAP block	MITF inh	FBW7 act	GPR151 confirm	GPR119 counter
Cc1n[nH]c(C)c1CCC(=O)O	4.9*	0.3	-1.1	0.0	-0.6	-3.2
CCc1c(C)sc(NC(=S)NCc2ccc(S(N)(=O)=O)cc2)c1C(=O)OC	6.3*	-5.5	12.0	0.0	-1.0	-12.1
CN1CCCN(Cc2ccc(C(F)(F)F)cc2)CC1	1.4	0.3	49.4	0.1	x	x
COc1cc(/C=N\n2nnnc2N)cc(Br)c1OC(C)C	1.0	4.3	0.9	0.0	x	x
Nc1ncc(N=Nc2ccc(Cl)c(S(=O)(=O)N3CCOCC3)c2)s1	-1.5	-1.4	8.1	-0.3	x	x
CC(C)NC(=O)CCc1nnc2n(Cc3ccccc3Cl)c(=O)c3ccccc3n12	0.2	-6.0	4.9	0.3	x	x
COc1cccc2cc(-c3ccc4c(c3)OCO4)c(=O)oc12	5.2*	-51.8	-10.7	-0.3	-1.2	-11.7
COc1ccc(OC)c(N2CC(O)(c3ccc(OC)c(OC)c3)[N+]3=C2SCCC3)c1 (stereo not given)	5.4*	-0.4	-5.9	0.0	-0.4	-11.1
CCN(c1ccccc1)c1ncnc2c1cnn2C	5.0*	-9.3	7.7	0.2	-0.2	2.9
C=C(C)CNc1nncc(-c2ccccc2C)n1	6.2*	-4.5	-5.5	0.4	-0.1	1.1
COc1ccc(/C=N/n2ncnc2SC)cc1OC	-1.7	-25.5	-5.6	-0.1	x	x
Nc1nnc(Cc2cccc(Br)c2)s1	11.1*	0.9	11.0	-0.2	1.2	21.6
CCC(C)(C)C1CCc2oc3c(cc(NS(=O)(=O)c4ccc(Cl)cc4)c4ccccc43)c2C1 (stereo not given)	1.4	1.3	0.3	0.1	x	x
O=C(O)CSCc1cn2ccccc2n1	-1.0	6.5	-9.6	0.0	x	x
CC(C)N1CCC(N2CCN(Cc3ccc(-c4ccc(Cl)cc4)o3)CC2CCO)CC1 (stereo not given)	6.6*	-1.2	4.8	0.0	1.6	13.4
Cc1cccc(NC2SC(=O)N(c3ccc(F)cc3)C2=O)c1 (stereo not given)	5.6*	-27.1	16.2	0.0	-0.5	-11.9
NN1C(=O)c2ccccc2NC1C1CC=CCC1 (stereo not given)	20.4*	-11.1	15.6	0.6	-1.5	-8.8
O=C(NCc1ccc(F)cc1)c1cnc(N2CCCC2)nc1	0.1	1.8	-5.7	-0.1	x	x
CCCCC1(CCCC)NC(=S)N(c2ccc(C)cc2)N1	11.4*	-5.5	14.6	0.0	-1.1	-3.6
CC(=O)c1cccc(NC(=O)CSc2nnc(-c3ccccc3N)n2C)c1	0.4	-2.7	-9.6	0.0	x	x
O=C(CNS(=O)(=O)c1ccc([N+](=O)[O-])cc1)OCc1c(F)cccc1Cl	-1.1	10.2	4.3	0.0	x	x
O=C(NCc1ccc2c(c1)OCO2)C(=O)Nc1ccccc1	-0.6	-22.0	16.1	0.1	x	x
COc1ccc(CCNc2cc(-c3ccc(OC)nc3)ncn2)cc1	5.2*	10.7	6.3	0.1	1.6	-4.1
COc1ccc(NC(=O)N2CCN(C/C=C/c3ccccc3)CC2)cc1OC	14.4*	11.9	13.3	-0.2	-0.5	-8.7
O=C(CSc1nnc(CNC(=O)c2ccccc2)o1)NCc1ccco1	7.8*	1.6	7.7	0.1	0.8	4.0
SMILES	GPR151 ag	TEAD-YAP block	MITF inh	FBW7 act	GPR151 confirm	GPR119 counter
O=C1CCCN1CCn1cnc2c(NCCN3CCOCC3)nc(Nc3nccc4ccccc34)nc21	5.3*	-2.7	6.1	-0.1	0.4	-7.4
N#Cc1c(-c2ccncc2)cc(-c2ccc(Cl)cc2)nc1N	5.4*	-6.7	-11.2	-0.1	0.0	-2.2
O=C(NCCN1CCOCC1)c1ccc2nc(N3CCN(c4ccccn4)CC3)sc2c1	-0.6	-34.5	5.7	0.5	x	x
O=C(NCCO)/C(=C\c1cccc([N+](=O)[O-])c1)NC(=O)c1ccccc1	11.5*	2.6	17.0	-0.1	-1.3	-10.0
NC(=O)C1CCCN(c2ccc(C(F)(F)F)cc2[N+](=O)[O-])C1 (stereo not given)	0.6	6.8	13.9	0.1	x	x
CN(CCCNC(=O)CCn1c(=O)c2cccn2c2cccnc21)C1CCCCC1	5.3*	0.8	-3.4	0.2	0.8	-5.5
O=C(C1CCN(Cc2ccccc2O)CC1)N1CCc2ccccc2C1	0.4	14.8	37.9	0.0	x	x
CC(C)(C)C1=NN(CC(=O)Nc2nccs2)C(=O)c2cc3ccccc3n2C1	6.1*	-2.9	-15.5	0.2	0.1	8.1
O=C1/C(=C/c2ccccc2)SC(=S)N1N1C(=O)c2ccccc2C1=O	-0.8	0.9	-8.7	-0.1	x	x
CC(=O)c1cccc(NC(=O)N2CCN(C/C=C/c3ccccc3)CC2)c1	-0.3	2.4	-4.0	0.2	x	x
Cc1n[nH]c(C)c1CCC(=O)N/N=C\c1ccc(C(C)(C)C)cc1	-1.1	-20.7	-11.6	0.0	x	x
Cc1c(Cl)cccc1NC(=O)c1ccc(N2C(=O)c3ccccc3C2=O)cc1	7.0*	-8.1	-6.0	0.0	1.0	3.2
O=C(Nc1cccc(C(F)(F)F)c1)Nc1nnc(N2CCCC2)s1	5.9*	-0.5	-0.5	-0.1	0.3	-0.8
CC(C)(C)NC(=O)Cn1cc(S(=O)(=O)Cc2ccc(F)cc2)c2ccccc21	5.3*	4.9	11.9	0.0	1.2	3.9
CCc1ccc(C2C(C(C)=O)=C(O)C(=O)N2CCNCCO)cc1 (stereo not given)	5.4*	2.5	10.2	0.1	0.4	7.6
COc1ccccc1NC(=O)c1ccccc1C(F)(F)F	0.8	1.2	-5.1	0.0	x	x
CCOc1ccccc1OCCN1CC(C)OC(C)C1 (stereo not given)	1.1	5.2	29.0	0.1	x	x
N/C(=N/OCc1ccc(Cl)c(Cl)c1)c1nonc1N	8.7*	-42.7	22.0	0.3	-1.0	-2.8
Cc1ccc(-c2nc3ccccc3c(=O)n2NC(=O)c2ccco2)cc1C	5.4*	-1.4	-12.3	0.0	0.4	5.3
CN(C)CC(C)(C)CNCC(=O)Nc1cc(C(F)(F)F)cc(C(F)(F)F)c1	6.0*	5.2	40.0	-0.3	-0.5	0.5
O=C(NCc1cccc(Cl)c1)NCc1noc2ccccc12	6.5*	-21.4	-11.9	0.0	0.2	1.6
COc1cc(C)cc(CN2CCN(Cc3ccc4c(c3)OCO4)CC2)c1O	5.3*	-11.2	-0.4	-0.1	-0.4	7.3
CCc1nc(CN2CCN(CC(C)(C)C)C(CCO)C2)c(C)[nH]1 (stereo not given)	-1.0	7.8	-4.8	0.1	x	x
CC(C)CC(C(=O)Nc1sc2c(c1C(N)=O)CCC2)N1C(=O)c2ccccc2C1=O (stereo not given)	-0.6	-8.3	1.2	-0.1	x	x
CNS(=O)(=O)c1cccc(C(=O)OCC(=O)c2cc(C)n(Cc3ccco3)c2C)c1	-0.8	-27.0	-5.0	0.6	x	x
CC(C)(C)c1ccc(OCC(O)CS(=O)Cc2ccccc2)cc1 (stereo not given)	5.4*	0.4	0.5	0.0	0.2	5.5
